Measurements published in PubChem BioAssay AID1851 (National Center for Advancing Translational Sciences (NCATS), 2009).
The whole screen tested about 16,000 compounds, of which about 4,000 (25%) were called active. Not shown: some 26% with an inconclusive outcome. Calls follow the shape of the dose curve; as a rule, active = well fitted curve in the direction sought with a large enough effect; inconclusive = small, poorly fitted or top-dose-only effect, or effect the other way; inactive = no such curve, though single readings can be large or run the other way. A selection follows.

Molecular target: Cytochrome P450 2C9 (Homo sapiens) (UniProt P11712)
Sequence (P11712 whole entry, looked up): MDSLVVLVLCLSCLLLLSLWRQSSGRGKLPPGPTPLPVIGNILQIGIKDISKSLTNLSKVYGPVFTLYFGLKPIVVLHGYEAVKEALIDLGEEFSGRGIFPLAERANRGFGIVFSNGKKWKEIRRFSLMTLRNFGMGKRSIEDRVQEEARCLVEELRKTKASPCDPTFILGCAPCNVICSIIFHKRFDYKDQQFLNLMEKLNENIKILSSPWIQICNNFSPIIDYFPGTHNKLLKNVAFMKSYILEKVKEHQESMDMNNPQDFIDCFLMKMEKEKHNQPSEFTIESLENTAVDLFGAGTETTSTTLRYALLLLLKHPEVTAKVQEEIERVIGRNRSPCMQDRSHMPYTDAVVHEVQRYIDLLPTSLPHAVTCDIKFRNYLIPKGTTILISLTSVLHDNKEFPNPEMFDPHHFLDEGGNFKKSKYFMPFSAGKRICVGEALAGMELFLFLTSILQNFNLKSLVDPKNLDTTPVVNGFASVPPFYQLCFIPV
Assay: Cytochrome panel assay with activity outcomes
Settings: recombinant CYP, pro-luciferin dealkylation, luminescence, p450-cyp2c9; series mostly up to 57.1 µM; activity, negative = inhibition: at the top concentration
% is scaled to controls: 0 for no effect and ±100 for the full control effect.

Compound	activity, negative = inhibition	AC50
Nc1nc2c(nc(Br)n2[C@@H]2O[C@H]3COP(=O)(O)O[C@H]3[C@@H]2O)c(=O)[nH]1	-3.31% (inactive)	
COc1ccc(N2C(=O)CSC2c2cccc(F)c2)c(OC)c1 (stereo unspecified)	-4.17% (inactive)	
CN(CC[C@@H](Oc1ccc(-c2ccccc2)cc1)c1ccc(F)cc1)CC(=O)O		2.51 µM (active)
Cc1cc(C)nc(NC(=O)CCCC(=O)O)c1	-9.57% (inactive)	
CCn1c2ccccc2c2cc(NC(=O)C/C(C)=N/NC(=O)c3ccccc3N)ccc21		35.5 µM (active)
COCCn1c(=O)c(-c2cccs2)nc2cnc(Oc3ccccc3)nc21		3.98 µM (active)
Cc1cn2c(-c3ccncc3)nnc2s1	-23.3% (inactive)	
CN1CCN(c2ccncc2S(=O)(=O)N2CCN(C)CC2)CC1	14.6% [at 11.4 µM] (inactive)	
CCOC(=O)CSc1n[nH]c(NC(=O)c2ccccc2)n1	-20.3% (inactive)	
CN(Cc1ccco1)c1cc(-c2ccccc2Cl)ncn1	-2.34% [at 2.29 µM] (inactive)	
N#Cc1ccccc1Sc1ccccc1N		5.01 µM (active)
COc1ccc(C2C(C#N)=C(N)N(Nc3ccccc3)C3=C2C(=O)CC(C)(C)C3)cc1C (stereo unspecified)		1.58 µM (active)
CC(=O)NCCNc1nc(-c2cccc(NS(C)(=O)=O)c2)nc2ccccc12	-9.35% [at 2.29 µM] (inactive)	
CC1CCC(NC(=O)CC(C)(C)Cc2nc3ccccc3c(=O)[nH]2)CC1 (stereo unspecified)		3.55 µM (active)
CC(C)=CCC/C(C)=C/CO/N=C1/[C@H]2O[C@@H]2[C@@H](O)[C@H]2[C@H]1CCn1c(=O)n(-c3ccccc3)c(=O)n12	6.87% [at 11.4 µM] (inactive)	
c1ccc(CNc2nc(-c3ccc4c(c3)OCO4)nc3ccccc23)cc1	-26.1% [at 2.29 µM] (inactive)	
O=C(CSc1nnc(-c2ccco2)n1-c1ccccc1)NCc1ccco1	-27% (inactive)	
OCCN=c1cc(-c2ccccc2)oc2ccc(Cl)cc12		2 µM (active)
COc1cc(/C=C(/C#N)c2nc3ccccc3[nH]2)ccc1Oc1ncccc1[N+](=O)[O-]		2 µM (active)
C/C(=N/O)[C@@H]1C[C@H](CC(=O)O)C1(C)C	-6.68% [at 11.4 µM] (inactive)	
COc1ccccc1CN1CCC2(CCNCC2)CC1	-8.3% (inactive)	
COc1ccc(NC(=O)N2CCC3(CC2)CCN(S(=O)(=O)c2ccccc2)CC3)cc1		inactive
CCCc1cc2c(n1Cc1cc(F)cc(F)c1)C(C)C1CN(C(=O)c3ccccc3)C(C)(C(=O)OC)C21 (stereo unspecified)		6.31 µM (active)

Compound	activity, negative = inhibition	AC50
CC(C)OP(=O)(OC(C)C)C(NC(=O)c1ccc(Br)cc1)c1ccccc1 (stereo unspecified)		10 µM (active)
Fc1ccc(Nc2ccnc(-c3ccoc3)n2)cc1	9.66% [at 2.29 µM] (inactive)	
CC(=O)OC1COC(N2CCc3cc([N+](=O)[O-])ccc32)C(OC(C)=O)C1OC(C)=O (stereo unspecified)		0.891 µM (active)
COCCNc1nc(-c2c(C)noc2C)nc2ccccc12	15% [at 2.29 µM] (inactive)	
COCCNc1ncnc2ccc(-c3ccccc3OC)cc12	16.9% [at 2.29 µM] (inactive)	
CC1=NOC(=O)/C1=C\c1ccc(-c2ccc(Cl)cc2Cl)o1		10 µM (active)
O=S(=O)(c1ccccc1)N1CCC2(CCN(c3ncccn3)CC2)CC1	16.3% (inactive)	
O=C(O)Cc1cc(Cl)ccc1O	12.8% [at 11.4 µM] (inactive)	
CN1CCN(c2ncc3nc(-c4cccs4)c(=O)n(CCc4ccccc4)c3n2)CC1	3.63% (inactive)	
Oc1ccccc1CNCc1ccccc1O	-4.69% [at 11.4 µM] (inactive)	
CCOc1c(Cl)cc(C(=O)Nc2ccccc2-c2ccccc2)cc1Cl		2.82 µM (active)
Cc1nn(C(C)C(=O)N2CCc3ccccc32)c(C)c1[N+](=O)[O-] (stereo unspecified)		11.2 µM (active)
CCC(NC(=O)Nc1cc(OC)c(OC)c(OC)c1)(C(F)(F)F)C(F)(F)F		14.1 µM (active)
COc1ncc2nc(-c3cc(F)cc(F)c3)c(=O)n(C[C@H]3CCCO3)c2n1	-21.8% (inactive)	
Cc1ccc2nc(SCc3nnc(-c4ccccc4[N+](=O)[O-])o3)c(C#N)cc2c1		0.794 µM (active)
O[C@H](CNc1ccccn1)c1ccccc1	-4.96% [at 11.4 µM] (inactive)	
CC(C)Oc1ccc(CNC(=O)CC(c2ccccc2)c2cc(Cl)ccc2O)cc1 (stereo unspecified)		2.24 µM (active)
O=C(c1ccccc1-c1nc(-c2ccccc2)no1)N1CCOCC1		14.1 µM (active)
CN(C)Cc1ccccc1-c1ccc2ncnc(N3CCOCC3)c2c1	8.68% [at 2.29 µM] (inactive)	
Cn1c(=O)c2[nH]c(CCS)nc2n(C)c1=O	10.4% [at 11.4 µM] (inactive)	
O=C(O)c1[nH]c2c([N+](=O)[O-])cc([N+](=O)[O-])cc2c1C(=O)O		3.16 µM (active)
O=C(CN(Cc1ccccc1Cl)C(=O)c1ccc(CN2CCOCC2)o1)NCC1CCCO1 (stereo unspecified)	-3.33% (inactive)	
O=C(c1cccc(F)c1)N1CCC2(CC1)CN(c1cccc(-c3ccccc3)c1)C2	-14.6% (inactive)	

Compound	activity, negative = inhibition	AC50
C(/C=C\c1ccccc1)=Nc1ccc2c(c1)Cc1ccccc1-2	-24.1% [at 11.4 µM] (inactive)	
COc1ccc(C(C(=O)Nc2ccc(F)cc2)N(C(=O)Cn2nnc3ccccc32)C2CC2)cc1 (stereo unspecified)		12.6 µM (active)
O=C(Nc1c[nH]c(=O)[nH]c1=O)Oc1ccccc1	1.86% [at 11.4 µM] (inactive)	
CO[C@H]1COC(=O)[C@@H](C)COC(=O)[C@@H](COCc2ccccc2)NC(=O)C/C=C\[C@H]1C	6.52% [at 11.4 µM] (inactive)	
C#CCCCO/N=C1/C[C@@H](O)[C@@H](O)[C@@H]2[C@H]3C(=O)N(c4ccc(F)cc4F)C(=O)[C@@H]3CC[C@@H]12	7.37% [at 11.4 µM] (inactive)	
O=C(CN1CCc2ccccc21)NC(=O)NCc1ccco1		15.8 µM (active)
Cc1nn(Cc2c(Cl)cccc2Cl)c(C)c1NC(=O)c1cnn2c(C(F)F)cc(-c3ccccc3)nc12		1.26 µM (active)
CCCC/C=C/C(NC(=O)c1ccc(C(F)(F)F)cc1)c1ccccc1 (stereo unspecified)		2 µM (active)
CCOc1ccc(-c2nnn(CC(=O)Nc3cc(OC)ccc3OC)n2)cc1OCC	-21.2% (inactive)	
N#[N+]c1ccc(Nc2ccccc2)cc1	5.95% [at 11.4 µM] (inactive)	
O=C(c1ccncc1)N1CCC2(CCCN(Cc3ccccc3)C2)CC1	-5.36% (inactive)	
O=C(c1cccc(F)c1)N1CCC2(CC1)CCN(c1ncccn1)CC2		12.6 µM (active)
COc1ccc2c(c1)OC1=C(C(=O)CCC1)C2C1=C(O)CCCC1=O (stereo unspecified)		22.4 µM (active)
NNC(=O)CCc1ccc2ccc3ccccc3c2c1		1.58 µM (active)
C/C(CCN1CCc2nc(-c3ccccc3)c(-c3ccccc3)cc2C1)=N\O[C@@H](C)c1cn([C@H](CO)Cc2ccccc2)nn1	-23.3% [at 11.4 µM] (inactive)	
c1cncc(CNCc2cccnc2)c1	16% [at 11.4 µM] (inactive)	
CCCCn1c(=N)n(CC(=O)c2ccco2)c2ccccc21	-8.19% (inactive)	
C=CCNC(=O)/C(=C\C=C\c1ccccc1)NC(=O)c1ccc(OCCCC)cc1		12.6 µM (active)
CN(CCc1ccc(Cl)c(Cl)c1)C[C@@H](O)COc1ccc(NS(C)(=O)=O)cc1		2.51 µM (active)
OC[C@@H](O)COc1cccc2ccccc12	-24.2% (inactive)	
Cc1cc(C)n2nc(-c3sccc3-n3cccc3)cc2n1	-48.1% (inactive)	
O=C1[C@@H]2[C@H]3[C@H](O)[C@H](O)C/C(=N/OC[C@@H](O)COCc4ccco4)[C@@H]3CC[C@H]2C(=O)N1c1ccc(F)cc1F	-0.354% [at 11.4 µM] (inactive)	
COC(Cn1c(C)c(C(C)=O)c(C(C)=O)c1C)OC	26.1% (inactive)	

Compound	activity, negative = inhibition	AC50
CC(=O)Nc1ccc(NC2=Nc3ccccc3N3C2=Nc2c(c(C)nn2-c2ccccc2)C3c2ccccc2)cc1 (stereo unspecified)		1.78 µM (active)
CCN(CC)CCCN(Cc1cc2ccc(C)c(C)c2[nH]c1=O)C(=O)NC1CCCCC1	15.3% (inactive)	
Fc1ccc(CSc2nnc(-c3cc4c(s3)-c3ccccc3CC4)o2)cc1		3.16 µM (active)
C[C@@H](c1ccccc1)N1C(=O)[C@H]2[C@H]3[C@H](O)[C@H](O)C/C(=N/OC[C@@H](O)COCc4ccco4)[C@@H]3CC[C@@H]2C1=O	2.8% [at 11.4 µM] (inactive)	
COCCNc1nc(-c2ccccc2CN(C)C)nc2ccccc12	1.68% [at 2.29 µM] (inactive)	
Cc1ccccc1NC(=O)/C(=C/c1ccccc1)c1ccccc1		7.94 µM (active)
O=[N+]([O-])/C=C/c1cn(Cc2ccccc2)c2ccccc12		11.2 µM (active)
Cc1ccc(C(=O)C(OC(=O)CN2C(=O)c3ccccc3C2=O)c2ccccc2)cc1 (stereo unspecified)	-20.4% (inactive)	
Clc1ccccc1-c1cc(NCc2ccccc2)ncn1	4.07% [at 2.29 µM] (inactive)	
O=C(NCCCN1CCc2ccccc2C1)C1CCN(S(=O)(=O)N2CCCC2)CC1	-27% (inactive)	
O=C1NCCCC1C(=O)Nc1ccccc1C(F)(F)F (stereo unspecified)	-18.4% (inactive)	
Cc1cccc(NC(=S)Nc2ccc(Br)cc2)c1	-14.1% (inactive)	
Clc1ccccc1-c1cc(NCCN2CCOCC2)ncn1	16.8% [at 2.29 µM] (inactive)	
CC[C@]1(O)C[C@H]2CN(CCc3c([nH]c4ccccc34)[C@](C(=O)OC)(c3cc4c(cc3OC)N(C=O)[C@H]3[C@@](O)(C(=O)OC)[C@H](OC(C)=O)[C@@]5(CC)C=CCN6CC[C@]43[C@H]65)C2)C1	0.0764% (inactive)	
CCC(=O)NC(=S)N1CCN(c2ccc([N+](=O)[O-])cc2Cl)CC1	-29.7% (inactive)	
CCOc1ccc(/C=C/C2=Cc3c(sc(NC(=O)CSc4n[nH]c(N)n4)c3C#N)C(C)(C)C2)cc1		10 µM (active)
COc1cccc(C2=NOC(C(=O)NCCN3CCOCC3)C2)c1 (stereo unspecified)	-23.4% (inactive)	
CN1CC[C@@]2(CCCN(C(=O)c3cccc(F)c3)C2)C1	4.92% (inactive)	
CCCCCC(=O)Nc1cccc(-c2nc3ncccc3o2)c1		17.8 µM (active)
CCc1nnc(NC(=O)CCC(=O)N2CCN(c3ccccn3)CC2)s1		inactive
COc1cccc(Cn2c(=O)c(-c3cc(F)cc(F)c3)nc3cnc(N4CCNCC4)nc32)c1		7.94 µM (active)
COc1ccc(NC(=O)N2CC[C@@]3(CCCN(C(=O)c4cccn4C)C3)C2)cc1	-3.34% (inactive)	
